# Measured values published in PubChem BioAssay (EPA / NIEHS).
# Results filed as inconclusive are left out. Activity calls are given as the source filed them. Rule for the calls, unless noted: active = hit-call score of the fitted dose curve at least 0.9, where 1 is the maximum; inconclusive = response in the unintended direction; inactive = score below 0.9.
# Key:
# [1] = TOX21_p53_BLA_p2_viability: Viability Assessment in the Tox21 HCT-116 p53 Agonism Beta-lactamase Assay, Phase 2 (AID 2283591);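 note: actives lower the ATP signal meaning cytotoxicity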
# In short: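 Cytotoxicity readout: CellTiter-Glo ATP luminescence, 30 min at room temperature, after the beta-lactamase read. Cells were HCT116 exposed 16 h at 37C to compounds pin-transferred at 217-fold dilution from DMSO stocks.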
# [2] = TOX21_p53_BLA_p3_viability: Viability Assessment in the Tox21 HCT-116 p53 Agonism Beta-lactamase Assay, Phase 3 (AID 2283593);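 note: cells exposed to compound for 16 h before reading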
# In short: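 Cellular ATP was quantified by CellTiter-Glo luminescence, read after 30 min at room temperature. Beforehand, HCT116 cells (4000/well) received compound 5 h post-seeding, 217-fold diluted from DMSO, then incubated 16 h at 37C.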
# [3] = target: Cellular tumor antigen p53 (Homo sapiens) (UniProt P04637); test: TOX21_p53_BLA_p5_ratio: Tox21 HCT-116 p53 Agonism Beta-lactamase Assay, Ratio, Phase 5 (AID 2283599)
# Sequence of Cellular tumor antigen p53 (Homo sapiens) (P04637 whole entry, looked up): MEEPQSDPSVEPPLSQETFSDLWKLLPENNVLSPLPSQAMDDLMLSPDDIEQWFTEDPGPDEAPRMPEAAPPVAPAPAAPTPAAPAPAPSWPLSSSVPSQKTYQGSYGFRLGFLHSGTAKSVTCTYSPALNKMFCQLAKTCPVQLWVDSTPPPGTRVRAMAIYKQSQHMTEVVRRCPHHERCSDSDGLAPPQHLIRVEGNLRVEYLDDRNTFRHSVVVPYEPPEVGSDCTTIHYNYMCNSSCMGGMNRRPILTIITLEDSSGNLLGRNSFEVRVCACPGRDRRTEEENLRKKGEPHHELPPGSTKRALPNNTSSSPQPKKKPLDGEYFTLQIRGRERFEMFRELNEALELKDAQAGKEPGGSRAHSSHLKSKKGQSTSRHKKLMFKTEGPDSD
# In short: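 Beta-lactamase reporter ratio (blue 460 nm over green 530 nm, 405 nm excitation) after 2 h CCF4-AM loading, in HCT-116 cells exposed 16 h at 37 C to compounds pinned at 217-fold dilution. Increases relative to DMSO baseline scored.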
# [4] = TOX21_p53_BLA_p5_viability: Viability Assessment in the Tox21 HCT-116 p53 Agonism Beta-lactamase Assay, Phase 5 (AID 2283600)
# In short: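 ATP luminescence (CellTiter-Glo, 30 min, RT) served as the viability read-out, with loss of signal indicating cytotoxicity. Compounds in DMSO were pinned at a 217-fold dilution onto 4000 cells/well and incubated 16 h, 37C.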
# [5] = target: Cellular tumor antigen p53 (Homo sapiens) (UniProt P04637); test: TOX21_p53_BLA_p4_ratio: Tox21 HCT-116 p53 Agonism Beta-lactamase Assay, Ratio, Phase 4 (AID 2283601)
# In short: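 Signal is the blue/green (460nm/530nm) ratio of cleaved versus uncleaved CCF4-AM substrate, read after 2 h substrate loading. Cells were HCT116 carrying the p53-responsive beta-lactamase reporter, dosed 16 h at 37C, 5% CO2; CellTiter-Glo measured in parallel.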
# [6] = TOX21_p53_BLA_p4_viability: Viability Assessment in the Tox21 HCT-116 p53 Agonism Beta-lactamase Assay, Phase 4 (AID 2283597);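 note: hits lower the luminescence signal meaning cytotoxicity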
# In short: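 ATP content by CellTiter-Glo luminescence, 30 min RT, read after the beta-lactamase ratio step. Cells: HCT116, 4000/well, compound added after 5 h, exposure 16 h at 37C. Signal loss = reduced viability.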
# PGR (gene 5241) [7] = target: PGR (gene 5241) (UniProt P06401); test: TOX21_PR_BLA_Followup_Antagonist_ratio: Tox21 HEK293 Progesterone Receptor (PR) Antagonism Beta-lactamase Follow-Up Assay, Ratio (AID 2283934);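 note: PR-UAS-bla HEK293T cells stimulated with 1 nM R5020 agonist for 16 hr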
# Sequence of PGR (gene 5241) (P06401 whole entry, looked up): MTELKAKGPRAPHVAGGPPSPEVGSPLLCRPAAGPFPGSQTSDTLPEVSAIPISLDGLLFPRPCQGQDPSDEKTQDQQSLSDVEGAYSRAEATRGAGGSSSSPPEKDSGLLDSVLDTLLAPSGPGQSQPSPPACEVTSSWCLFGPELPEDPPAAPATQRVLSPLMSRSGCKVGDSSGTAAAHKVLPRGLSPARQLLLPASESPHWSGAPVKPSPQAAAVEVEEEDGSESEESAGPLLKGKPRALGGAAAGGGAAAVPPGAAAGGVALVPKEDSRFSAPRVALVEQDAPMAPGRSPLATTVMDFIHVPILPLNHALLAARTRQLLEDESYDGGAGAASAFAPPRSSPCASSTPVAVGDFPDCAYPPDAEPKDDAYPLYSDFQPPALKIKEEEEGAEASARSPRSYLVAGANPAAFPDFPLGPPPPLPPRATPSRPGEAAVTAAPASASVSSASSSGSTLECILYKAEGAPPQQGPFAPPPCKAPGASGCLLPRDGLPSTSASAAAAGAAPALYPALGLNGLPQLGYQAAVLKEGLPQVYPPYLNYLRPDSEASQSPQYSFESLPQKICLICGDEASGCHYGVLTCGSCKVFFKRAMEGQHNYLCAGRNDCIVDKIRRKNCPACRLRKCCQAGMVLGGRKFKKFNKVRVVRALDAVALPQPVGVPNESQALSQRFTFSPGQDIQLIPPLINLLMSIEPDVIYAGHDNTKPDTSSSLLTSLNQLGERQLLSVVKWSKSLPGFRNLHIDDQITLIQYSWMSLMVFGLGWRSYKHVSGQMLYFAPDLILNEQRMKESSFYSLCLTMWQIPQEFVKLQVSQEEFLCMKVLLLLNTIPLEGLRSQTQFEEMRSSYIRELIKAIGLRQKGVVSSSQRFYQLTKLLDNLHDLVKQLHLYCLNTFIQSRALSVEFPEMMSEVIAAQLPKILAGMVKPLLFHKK
# In short: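 Measured in PR-UAS-bla HEK293T cells co-treated with compound and 1 nM promegestone for 16 hr; beta-lactamase ratio read after 2 h FRET substrate loading, with parallel CellTiter-Glo cytotoxicity.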
# [8] = TOX21_PR_BLA_Followup_Agonist_viability: Viability Assessment in the Tox21 HEK293 Progesterone Receptor (PR) Agonism Beta-lactamase Follow-Up Assay (AID 2283935);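 note: signal loss means lower viability so actives are cytotoxic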
# In short: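 Viability is read as CellTiter-Glo luminescence, where loss of signal indicates cytotoxicity. The cells are PR-UAS-bla HEK293T given compounds for 16 hr at 37C and 5% CO2, in the same wells used for the bla readout.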
# [9] = TOX21_PR_LUC_Followup_Agonist_viability: Viability Assessment in the Tox21 HEK293 Progesterone Receptor (PR) Agonism Luciferase Follow-Up Assay (AID 2283941);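 note: loss of signal means cytotoxicity so actives lower viability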
# In short: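 Seeding: HEK293-PR-A-luc, 3,000 cells/well, 5 h at 37C. Treatment: compound in DMSO, 16 h, 37C. Read: CellTiter-Glo ATP luminescence, signal loss taken as lower viability.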
# PGR (gene 5241) [10] = target: PGR (gene 5241) (UniProt P06401); test: TOX21_PR_BLA_Followup_Agonist_ratio: Tox21 HEK293 Progesterone Receptor (PR) Agonism Beta-lactamase Follow-Up Assay, Ratio (AID 2283933)
# In short: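 Ratio-based beta-lactamase reporter signal after 16 hr compound treatment of PR-UAS-bla HEK293T cells at 37C. Substrate loading lasted 2 hr at room temperature.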
# [11] = TOX21_PR_BLA_Followup_Antagonist_viability: Viability Assessment in the Tox21 HEK293 Progesterone Receptor (PR) Antagonism Beta-lactamase Follow-Up Assay (AID 2283936);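 note: cells exposed to compound with R5020 agonist for 16 h; hits lower the luminescence signal meaning cytotoxicity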
# In short: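 PR-UAS-bla HEK293T cells in medium with 2% charcoal-stripped FBS were treated with compounds plus R5020 for 16 hr at 37C. After the beta-lactamase read, CellTiter-Glo was added to the same wells and luminescence read after 30 min at room temperature.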
# PGR (gene 5241) [12] = target: PGR (gene 5241) (UniProt P06401); test: TOX21_PR_LUC_Followup_Agonist: Tox21 HEK293 Progesterone Receptor (PR) Agonism Luciferase Follow-Up Assay (AID 2283937; active = hit-call score of the fitted dose curve at least 0.9, where 1 is the maximum; inactive = score below 0.9)
# In short: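 In HEK293 cells stably expressing PR-A with a luciferase reporter, compounds were incubated 16 h at 37C, and induced luminescence was quantified with ONE-Glo, multiplexed with cell viability.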
# [13] = CCTE_Harrill_HTTr_Viability_MCF7: CCTE's 6-hour Cell Viability Assessment for the High-Throughput Transcriptomics (HTTr) Platform, in MCF-7 cells cultured in DMEM + 10% fetal bovine serum, Harrill Lab (AID 2284010; active = hit-call score of the fitted dose curve at least 0.9, where 1 is the maximum; inactive = score below 0.9)
# In short: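 Eight-point concentration series, six-hour exposure. Propidium iodide exclusion imaged to assess membrane integrity as a cytotoxicity readout; bidirectional fitting was done with DMSO as negative control and activity baseline.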
# [14] = CCTE_Harrill_HTTr_Apoptosis_MCF7: CCTE's 6-hour Apoptosis Assessment for the High-Throughput Transcriptomics (HTTr) Platform, in MCF-7 cells cultured in DMEM + 10% fetal bovine serum, Harrill Lab (AID 2284011; active = hit-call score of the fitted dose curve at least 0.9, where 1 is the maximum; inactive = score below 0.9)
# In short: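 Read-out: CellEvent Caspase 3/7 Green signal by high content imaging, gain-of-signal indicating apoptosis. MCF-7 cells, DMEM + 10% FBS, eight-point dilution series, 6 h exposure. Curves fitted bidirectionally relative to DMSO negative control.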
# [15] = CCTE_Harrill_HTTr_CellCount_MCF7: CCTE's Cell Proliferation Assessment for the High-Throughput Transcriptomics (HTTr) Platform, Harrill Lab (AID 2284012);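 note: count of Hoechst-stained nuclei per well by high-content imaging in MCF-7 cells; cells exposed to compound for six hours; intended direction is loss of nuclei count meaning fewer cells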
# In short: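 For this full-screen endpoint, MCF-7 cultures received eight compound dilutions for six hours. Well nuclei counts from Hoechst imaging were analyzed relative to DMSO.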
# [16] = target: Cellular tumor antigen p53 (Homo sapiens) (UniProt P04637); test: TOX21_p53_BLA_p3_ratio: Tox21 HCT-116 p53 Agonism Beta-lactamase Assay, Ratio, Phase 3 (AID 2283596)
# In short: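 Cells were seeded at 4000/well, rested 5 h at 37C, then dosed with DMSO compound solutions (217-fold dilution) for 16 h. CCF4-AM substrate was loaded for 2 h at room temperature, and the 460/530 nm emission ratio was fitted for gain of signal versus DMSO.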
smiles,measurement,setting,value
Cc1ccc(N(CCO)CCO)cc1,outcome,[1],inactive
same,outcome,[2],inactive
same,outcome,[3],inactive
same,outcome,[4],inactive
same,outcome,[5],inactive
CCOC(=O)OCC/C(SC(=O)OCC)=C(\C)N(C=O)Cc1cnc(C)nc1N,outcome,[1],inactive
same,outcome,[2],inactive
same,outcome,[6],inactive
same,outcome,[4],inactive
CC(CO)(CO)CO,outcome,[1],inactive
same,outcome,[2],inactive
same,outcome,[3],inactive
same,outcome,[4],inactive
same,outcome,[5],inactive
O=C(CCCN1CCC(O)(c2cccc(C(F)(F)F)c2)CC1)c1ccc(F)cc1,outcome,[1],inactive
same,outcome,[2],inactive
same,outcome,[6],inactive
same,outcome,[4],inactive
same,outcome,[5],inactive
CC(C)(CC(=O)O)C(=O)O,outcome,[1],inactive
same,outcome,[2],inactive
same,outcome,[3],inactive
same,outcome,[4],inactive
CCN(CC)C(=O)c1cccnc1,outcome,[1],inactive
same,outcome,[2],inactive
same,outcome,[6],inactive
same,outcome,[4],inactive
same,outcome,[5],inactive
CCOC(=O)C(C)O (stereo not drawn),outcome,[1],inactive
same,outcome,[2],inactive
same,outcome,[6],inactive
same,outcome,[4],inactive
same,outcome,[5],inactive
O=c1[nH]c2ccccc2n1CCCN1CCN(C(c2ccccc2)c2ccccc2)CC1,outcome,[1],inactive
same,outcome,[2],inactive
same,AC50,[6],31.3 µM (active)
same,outcome,[4],inactive
CCOC(=O)COc1ccc2c(C)c(CCN(CC)CC)c(=O)oc2c1Cl,outcome,[1],inactive
same,outcome,[2],inactive
same,outcome,[3],inactive
same,outcome,[4],inactive
same,outcome,[5],inactive
NCc1ccccc1Sc1ccccc1CO,outcome,[1],inactive
same,outcome,[2],inactive
same,outcome,[6],inactive
same,outcome,[5],inactive
CN(CCO)CC(O)Cn1cnc2c1c(=O)n(C)c(=O)n2C (stereo not drawn) (tested in a mixture with another compound),outcome,[1],inactive
same,outcome,[2],inactive
same,outcome,[6],inactive
same,outcome,[4],inactive
C[C@H]1C[C@H]2[C@@H]3CCC4=CC(=O)C=C[C@]4(C)[C@@]3(Cl)[C@@H](O)C[C@]2(C)[C@@]1(O)C(=O)CO,outcome,[1],inactive
same,outcome,[2],inactive
same,outcome,[6],inactive
same,outcome,[4],inactive
same,outcome,[5],inactive
same,outcome,PGR (gene 5241) [7],inactive
same,outcome,[8],inactive
same,outcome,[9],inactive
O=C(O)COc1nn(Cc2ccccc2)c2ccccc12,outcome,[1],inactive
same,outcome,[2],inactive
same,outcome,[6],inactive
same,outcome,[4],inactive
same,outcome,[5],inactive
O=C(O)CCC(=O)Nc1ccc(S(=O)(=O)Nc2nccs2)cc1,outcome,[1],inactive
same,outcome,[2],inactive
same,outcome,[3],inactive
same,outcome,[4],inactive
same,outcome,[5],inactive
Cc1cc(C)c(C=C2C(=O)Nc3ccccc32)[nH]1,outcome,[1],inactive
same,outcome,[2],inactive
same,outcome,[6],inactive
same,outcome,[4],inactive
same,outcome,PGR (gene 5241) [10],inactive
same,outcome,PGR (gene 5241) [7],inactive
same,outcome,[8],inactive
same,outcome,[11],inactive
same,outcome,PGR (gene 5241) [12],inactive
same,outcome,[9],inactive
same,outcome,[13],inactive
same,AC50,[14],15.2 µM (active)
same,outcome,[15],inactive
CC(C)OC(C)C,outcome,[1],inactive
same,outcome,[2],inactive
same,outcome,[3],inactive
same,outcome,[4],inactive
same,outcome,[5],inactive
CC(=O)c1ccc(OCC(=O)N2CCCCC2)cc1,outcome,[1],inactive
same,outcome,[2],inactive
same,outcome,[3],inactive
same,outcome,[4],inactive
same,outcome,[5],inactive
CC1=C(C)C(=O)C(C(CCCCCC(=O)O)c2ccccc2)=C(C)C1=O (stereo not drawn),outcome,[1],inactive
same,outcome,[2],inactive
same,outcome,[6],inactive
same,outcome,[4],inactive
same,outcome,[5],inactive
CCCCCCCCCCCC(=O)N(CC)CC,outcome,[1],inactive
same,outcome,[2],inactive
same,outcome,[3],inactive
same,outcome,[4],inactive
COC(=O)C(c1ccccc1Cl)N1CCc2sccc2C1 (stereo not drawn),outcome,[1],inactive
same,outcome,[2],inactive
same,outcome,[3],inactive
same,outcome,[4],inactive
same,AC50,PGR (gene 5241) [7],28.9 µM (active)
same,outcome,[8],inactive
same,outcome,[11],inactive
same,outcome,[9],inactive
NC(=O)C1c2ccccc2CCc2ccccc21,outcome,[1],inactive
same,outcome,[2],inactive
same,outcome,[3],inactive
O=C1OCCO1,outcome,[1],inactive
same,outcome,[2],inactive
same,outcome,[3],inactive
same,outcome,[4],inactive
CC1(C)[C@H]2CC[C@](C)(C2)[C@H]1O,outcome,[1],inactive
same,outcome,[2],inactive
same,outcome,[6],inactive
same,outcome,[5],inactive
CCOCCOCCOC(C)=O,outcome,[1],inactive
same,outcome,[2],inactive
same,outcome,[3],inactive
same,outcome,[4],inactive
same,outcome,[5],inactive
O=C(Nc1ccc(O)cc1)c1ccccc1O,outcome,[1],inactive
same,outcome,[16],inactive
same,outcome,[6],inactive
Cc1cc(C(=O)O)ccc1[N+](=O)[O-],outcome,[1],inactive
same,outcome,[16],inactive
same,outcome,[6],inactive
same,outcome,[3],inactive
Nc1nc(/C(=C/CC(=O)O)C(=O)N[C@@H]2C(=O)N3C(C(=O)O)=CCS[C@H]23)cs1,outcome,[1],inactive
same,outcome,[16],inactive
same,outcome,[6],inactive
same,outcome,[3],inactive
Cc1ccc2c(c1)c1c3n2CCNC3CCC1 (stereo not drawn),outcome,[1],inactive
same,outcome,[16],inactive
same,outcome,[6],inactive
same,outcome,[3],inactive
C[N+]1(CCCCC[N+]2(C)CCCC2)CCCC1,outcome,[1],inactive
same,outcome,[2],inactive
same,outcome,[3],inactive
same,outcome,[5],inactive
O=C(O)CNCC(=O)O,outcome,[1],inactive
same,outcome,[16],inactive
same,outcome,[6],inactive
same,outcome,[3],inactive
CC1CCc2nccnc21 (stereo not drawn),outcome,[1],inactive
same,outcome,[2],inactive
same,outcome,[4],inactive
CN1CCCN=C1/C=C/c1cccs1,outcome,[1],inactive
same,outcome,[16],inactive
same,outcome,[6],inactive
O=[N+]([O-])c1ccccc1CCO,outcome,[1],inactive
same,outcome,[16],inactive
same,outcome,[6],inactive
same,outcome,[3],inactive
same,outcome,[4],inactive
